The results in this text go back to PubChem BioAssay (NCI).

Compounds without any hit were thinned out: in the full panel of roughly 83,000, 20% have a hit.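 96-well plates, one dose, 48 hours. Percent growth reported; active if below 10.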 Unmarked numbers belong to inactive results. The source made the active and inactive calls.

Test systems include T-47D breast; BT-549 breast; MDA-MB-435 melanoma; SW-620 colon; MCF7 breast; HCT-116 colon; HCC-2998 colon; KM12 colon.
What all share (assay): NCI-60 one-dose screen, 48 h (100 = growth as untreated, 0 = no growth, -100 = all killed)
Common to all, as to conditions: 10 µM unless noted

In the case of `Nc1cc(N)c2cccnc2c1O`, the growth in the assay with T-47D breast was 93.4%; with BT-549 breast it was 90.3%; in the assay on MDA-MB-435 melanoma it was -83.9% (active); with SW-620 colon, 60%; in the assay with MCF7 breast it was 46.3%; with HCT-116 colon it was 51.7%. For the same compound, the growth is 77.1% in the assay with HCC-2998 colon and 81.6% in the assay on KM12 colon.

On to `COc1ccc(Cn2nc3c(c2-c2cc(OC)c(OC)c(OC)c2)-c2oncc2CC3)cc1`, for which the growth with T-47D breast is 79.3%; in the assay with BT-549 breast it was 88.9%; with MDA-MB-435 melanoma, 0.861% (active); in the assay on SW-620 colon it was 86%; in the assay on MCF7 breast, 69.9%; with HCT-116 colon, 81.4%. Moreover, the values for the growth in the assay with HCC-2998 colon and with KM12 colon were 77.5% and 70.9%, respectively.

In the case of `C#CCn1cc(C=C2C(=O)NC(=S)NC2=O)c2cc(Cl)ccc21`, the growth in the assay with T-47D breast is 76.6%; in the assay with BT-549 breast it was 24.6%; with MDA-MB-435 melanoma it was 15%; in the assay with SW-620 colon it was -27.5% (active); in the assay with MCF7 breast, 10.6%; with HCT-116 colon, 2.51% (active). Besides, the growth in the assay on HCC-2998 colon is -4.98% (active); in the assay with KM12 colon, 14.4%.

In the case of `Fc1ccc(C2CC(c3cccc(Nc4ccncc4)c3)=NN2c2cc(Cl)cc(Cl)c2)cc1` (stereo not given), the growth was 74.6% in the assay with T-47D breast; 104% in the assay on BT-549 breast; -22.5% (active) with MDA-MB-435 melanoma; -85.2% (active) in the assay with SW-620 colon; -25.6% (active) with MCF7 breast; 98.8% in the assay on HCT-116 colon. Besides, the growth with HCC-2998 colon was 19.1%; with KM12 colon it was -35.7% (active).

For the compound `COc1ccc(OC)c(/C=C/[C@H]2O[C@@H](C)[C@H](O)[C@@H]2O)c1`, the growth in the assay on T-47D breast is 96%; in the assay with BT-549 breast it was 104%; in the assay on MDA-MB-435 melanoma it was 100%; in the assay with SW-620 colon it was 113%; in the assay with MCF7 breast, 101%; in the assay on HCT-116 colon, 101%. For the same compound, the growth in the assay with HCC-2998 colon is 108%; with KM12 colon, 112%.

In the case of `Nc1c(C(=O)Nc2ccc(Cl)cc2)cc(-c2nc3ccccc3s2)c(=O)n1NS(=O)(=O)c1ccc(Cl)cc1`, the growth with T-47D breast was 92.9%; with BT-549 breast, 122%; with MDA-MB-435 melanoma, 99.8%; in the assay with SW-620 colon, 96.9%; with MCF7 breast, 84.2%; in the assay with HCT-116 colon, 98.6%. The growth with HCC-2998 colon was 107%; in the assay with KM12 colon, 99%.

Take `COc1c(Cl)cc(Cl)c2ccc(C=C3C(=O)N(C)C(=O)N(C)C3=O)nc12`: the growth in the assay on T-47D breast was 100%; in the assay on BT-549 breast, 90.4%; in the assay on MDA-MB-435 melanoma, 102%; in the assay on SW-620 colon it was 105%; in the assay with MCF7 breast, 94.9%; with HCT-116 colon it was -46.6% (active). In addition, the growth with HCC-2998 colon and in the assay with KM12 colon was 101% in each case.

On to `COc1ccc2c(c1)OC13Oc4cc(OC)ccc4C=C1CCCC3=C2`, for which the growth is 44.7% in the assay with T-47D breast; 35% with BT-549 breast; -10.4% (active) in the assay with MDA-MB-435 melanoma; 16.6% with SW-620 colon; 8.63% (active) with MCF7 breast; 20% in the assay with HCT-116 colon. Further, the growth was 57.9% with HCC-2998 colon and -5.69% (active) in the assay on KM12 colon.

Take `CCOc1ccc(/C=N/Nc2cc(C)nc3ccc(Cl)cc23)cc1`: the growth is 60.3% in the assay on T-47D breast; 80.6% in the assay on BT-549 breast; 40.9% in the assay on MDA-MB-435 melanoma; -72.8% (active) with SW-620 colon; 1.28% (active) in the assay on MCF7 breast; -75.3% (active) in the assay with HCT-116 colon. Also, the growth in the assay with HCC-2998 colon is 27.5%; in the assay on KM12 colon, 33.3%.

`CCCCCN1C=C/C(=C\C(=O)N(C)c2cccc3ccccc23)c2ccccc21`: the growth in the assay on T-47D breast was 87.9%; in the assay on BT-549 breast, 99.4%; in the assay with MDA-MB-435 melanoma, 100%; in the assay with SW-620 colon it was 94.3%; in the assay with MCF7 breast, 91.3%; in the assay on HCT-116 colon, 86.9%. Besides, the growth in the assay with HCC-2998 colon was 102%; with KM12 colon, 103%.

As to `COc1ccccc1N1CCN(C(=O)c2ccc3nc(NC(=O)c4ccc(NCCc5ccccc5)c([N+](=O)[O-])c4)sc3c2)CC1`, the growth was 73.2% with T-47D breast; 80.3% with BT-549 breast; 89.4% in the assay on MDA-MB-435 melanoma; 75.1% with SW-620 colon; 70.8% in the assay on MCF7 breast; 57.7% with HCT-116 colon. Moreover, the values for the growth in the assay on HCC-2998 colon and with KM12 colon were 110% and 79%, respectively.

Take `C[C@H]1[C@H](C)CC[C@]2(CO)CC[C@]3(C)C(=CC[C@@H]4[C@@]5(C)Cc6c([nH]c7ccccc67)C(C)(C)[C@@H]5CC[C@]43C)[C@H]12`: the growth with T-47D breast was 68.3%; in the assay with BT-549 breast, 85.2%; in the assay with MDA-MB-435 melanoma it was 90.3%; with SW-620 colon, 96.2%; in the assay on MCF7 breast, 74.1%; with HCT-116 colon, 61.5%. The results for the growth with HCC-2998 colon and in the assay with KM12 colon were 86% and 73.8%, respectively.

As to `OC(c1ccccc1)c1ccccn1` (stereo not given), the growth was 87.4% in the assay on T-47D breast; 93.4% in the assay on BT-549 breast; 104% with MDA-MB-435 melanoma; 102% with SW-620 colon; 102% in the assay on MCF7 breast; 103% with HCT-116 colon. The growth is 104% with HCC-2998 colon and 102% in the assay on KM12 colon.

Regarding `COc1ccc(NC(=O)c2sc3nc(C)c(C(=O)CCc4cccc(OC)c4)cc3c2N)cc1`, the growth in the assay with T-47D breast is 67.6%; in the assay on BT-549 breast, 79.6%; in the assay with MDA-MB-435 melanoma, -10.4% (active); in the assay on SW-620 colon, 64.7%; with MCF7 breast, 16.5%; with HCT-116 colon it was 45.6%. In addition, the growth with HCC-2998 colon was 56%; with KM12 colon it was 56.1%.

On to `O=S(=O)(NCCCNc1nccc(-c2c(-c3cccc(O)c3)nc3occn23)n1)c1ccc(Br)cc1`, for which the growth in the assay with T-47D breast was 83.2%; in the assay with BT-549 breast, 105%; with MDA-MB-435 melanoma it was 40.6%; in the assay with SW-620 colon, 112%; with MCF7 breast, 98.8%; with HCT-116 colon, 65.2%. Also, the figures for the growth in the assay with HCC-2998 colon and in the assay on KM12 colon were 121% and 94.4%, respectively.
